Measurements published in PubChem BioAssay (NCI).
This is part of a sample that, as a whole, favours compounds with a hit. Of some 83,000 tested, about 20% had one in any assay.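 Activity criterion: percent growth below 10, measured after cells in 96-well plates were exposed to a single compound concentration for 48 hours.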 A number with no mark means an inactive call. Calls of active or inactive are those of the source.

Assays:
Test in all cases: NCI-60 one-dose screen, 48 h (100 = growth as untreated, 0 = no growth, -100 = all killed)
Conditions in all cases: 10 µM unless noted
MOLT-4 leukemia = tested on: MOLT-4 leukemia
SR leukemia = tested on: SR leukemia
RPMI-8226 leukemia = tested on: RPMI-8226 leukemia
OVCAR-8 ovarian = tested on: OVCAR-8 ovarian
OVCAR-5 ovarian = tested on: OVCAR-5 ovarian
OVCAR-4 ovarian = tested on: OVCAR-4 ovarian
SK-OV-3 ovarian = tested on: SK-OV-3 ovarian
IGROV1 ovarian = tested on: IGROV1 ovarian
OVCAR-3 ovarian = tested on: OVCAR-3 ovarian
HS 578T breast = tested on: HS 578T breast
NCI/ADR-RES ovarian = tested on: NCI/ADR-RES ovarian
T-47D breast = tested on: T-47D breast
BT-549 breast = tested on: BT-549 breast
MDA-MB-435 melanoma = tested on: MDA-MB-435 melanoma
SW-620 colon = tested on: SW-620 colon
MCF7 breast = tested on: MCF7 breast
HCT-116 colon = tested on: HCT-116 colon
HCC-2998 colon = tested on: HCC-2998 colon
KM12 colon = tested on: KM12 colon

Row | Compound | growth (MOLT-4 leukemia) | growth (SR leukemia) | growth (RPMI-8226 leukemia) | growth (OVCAR-8 ovarian) | growth (OVCAR-5 ovarian) | growth (OVCAR-4 ovarian) [%] | growth (SK-OV-3 ovarian) | growth (IGROV1 ovarian) | growth (OVCAR-3 ovarian) | growth (HS 578T breast) | growth (NCI/ADR-RES ovarian) | growth (T-47D breast) | growth (BT-549 breast) | growth (MDA-MB-435 melanoma) | growth (SW-620 colon) | growth (MCF7 breast) | growth (HCT-116 colon) | growth (HCC-2998 colon) | growth (KM12 colon)
1 | CC(=O)O[C@H](C[C@H](C(C)C)N(C)C(=O)[C@@H](NC(=O)[C@H]1CCCCN1C)C(C)C)c1cccc(C(=O)N[C@@H](Cc2ccccc2)C[C@H](C)C(=O)O)n1 | 9.11% (active) | 6.32% (active) | 19.7% | 1.57% (active) | 32.5% | 41.9 | 23.3% | 24% | -50.3% (active) | 9.57% (active) | 8.24% (active) | 47.7% | -8.23% (active) | -37.7% (active) | 23.7% | 15.9% | 2.75% (active) | 9.77% (active) | 4.91% (active)
2 | CCOC(=O)[C@@H](C)C[C@H](Cc1ccccc1)NC(=O)c1nc([C@@H](C[C@H](C(C)C)N(C)C(=O)[C@@H](NC(=O)[C@H]2CCCCN2C)C(C)C)OC(C)=O)sc1CCOCc1ccccc1 | -2.06% (active) | -36.9% (active) | -32% (active) | -19.3% (active) | 6.59% (active) | 14.9 | -3.36% (active) | -4.01% (active) | -53% (active) | -27.9% (active) | 1.07% (active) | 24.7% | -50.9% (active) | -58.3% (active) | 6.51% (active) | 5.53% (active) | -33.7% (active) | -59.6% (active) | -39.8% (active)
3 | CC1(C)[C@H](O)[C@H](F)C[C@@]2(C)Oc3ccc(C(=O)Nc4ccc5c(c4)NC(=O)C54CCN(CCCCC#N)CC4)cc3C[C@H]12 | -19.5% (active) | 10.4% | -12.6% (active) | 62.5% | 62.9% | 64.9 | 17.7% | 63.2% | 61.3% | -13.3% (active) | 83.4% | 38.2% | 32.5% | 24.8% | 0.683% (active) | 27.6% | 18.5% | 68.5% | 22%
4 | CC1=C(O)[C@@](C)(CCCCC[C@H](C)CCCCc2ccc(O)cc2)OOC1=O | 86% | 50.1% | 85% | 93.4% | 103% | 100 | 106% | -11.1% (active) | 86.5% | 98.1% | 88.5% | 89% | 97.4% | 82.6% | 109% | 98.8% | 88.6% | 115% | 90.1%
5 | COC(=O)C12CC(NC(=O)c3csc([C@@H](C[C@H](C(C)C)N(C)C(=O)[C@@H](NC(=O)[C@H]4CCCCN4C)C(C)C)OC(C)=O)n3)(C1)C2 | 14.3% | 15.2% | 17.8% | 24.8% | 46.8% | 50.4 | 13.2% | 19.3% | -17.5% (active) | 35.3% | -4.67% (active) | 75.2% | -25.8% (active) | -43.7% (active) | 27.4% | 15.4% | 4.37% (active) | 10.4% | 11.1%
6 | Cc1c(O)c(CN(CCCl)CCCl)cc(CN(CCCl)CCCl)c1O | 75.2% | 4.03% (active) | 86.8% | 90.4% | 97.9% | 83.9 | 102% | 87.4% | 101% | 86.3% | 103% | 79.3% | 99.1% | 96.8% | 67.9% | 67.5% | 84% | 90.6% | 103%
7 | C[C@@]12CC=C3c4nc(Nc5cccc(O)c5)sc4CC[C@]3(C)[C@H]1CC[C@]1(C)C(=O)CC[C@@H]21 | 5.52% (active) | 3.61% (active) | -13.6% (active) | 17.9% | 110% | 52.1 | 37.3% | -12.1% (active) | -3.79% (active) | 7.41% (active) | 78.9% | -8.55% (active) | 17.4% | 42.6% | -4.13% (active) | -25.9% (active) | -23.7% (active) | 81.5% | 34.7%
8 | CC[C@H](C)[C@H](NC(=O)[C@H]1CCCCN1C)C(=O)N(C)[C@H](C[C@@H](O)c1nc(C(=O)N[C@@H](Cc2ccccc2)C[C@H](C)C(=O)O)cs1)C(C)C | 79% | 29.2% | 59.8% | 93.5% | 101% | 98 | 97% | 76.6% | 63.2% | 75.7% | 109% | 81.5% | 88.5% | 18.9% | 58.6% | 29.9% | 77.7% | 99.9% | 72.7%
